Data on 9 molecules can be found in PubChem BioAssay (Tox21).

Inconclusive results are not listed. Unmarked numbers belong to inactive results. The source made the active and inactive calls. Unless noted, the call rests on the fitted dose curve; in most records, active means well fitted curve in the direction sought with a large enough effect in the repeat runs; inconclusive means weak or mixed curves; inactive means no such curve, though single readings can be large; an effect the other way counts as inactive or inconclusive.

For assay [1], the target named is Retinoic acid receptor RXR-alpha (Homo sapiens) (UniProt P19793). In words: qHTS assay to identify small molecule agonists of the RXR signaling pathway (AID 1159527; calls by dose curve; further: nearly all actives have a fitted effect of over 35% in size). Summed up: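 Cells plated at 2,000/well, rested 5 hr at 37 C, pin-dosed with DMSO compound solutions, incubated 16 hr, then loaded with B/G FRET substrate for 2 hr at RT before dual-emission fluorescence reading.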
Retinoic acid receptor RXR-alpha (Homo sapiens), sequence (P19793 whole entry, looked up): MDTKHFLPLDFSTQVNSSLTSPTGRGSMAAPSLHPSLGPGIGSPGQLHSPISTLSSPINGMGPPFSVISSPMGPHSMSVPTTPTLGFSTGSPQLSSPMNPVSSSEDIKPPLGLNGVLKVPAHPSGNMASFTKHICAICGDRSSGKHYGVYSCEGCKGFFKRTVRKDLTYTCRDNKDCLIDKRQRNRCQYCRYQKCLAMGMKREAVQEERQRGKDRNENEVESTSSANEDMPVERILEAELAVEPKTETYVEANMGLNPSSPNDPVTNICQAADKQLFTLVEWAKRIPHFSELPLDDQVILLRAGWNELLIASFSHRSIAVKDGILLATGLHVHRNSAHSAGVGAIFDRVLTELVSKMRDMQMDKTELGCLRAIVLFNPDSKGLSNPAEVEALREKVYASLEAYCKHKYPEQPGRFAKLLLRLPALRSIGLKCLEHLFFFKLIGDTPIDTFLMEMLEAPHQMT
(In general: Quantitative high-throughput screening tests each substance at several concentrations.)

Assay [2] in a line: qHTS assay to identify small molecule agonists of the RXR signaling pathway - cell viability counter screen (AID 1159529).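 Further: HEK 293T cells carrying an RXR-alpha UAS beta-lactamase reporter; series mostly up to about 77 µM; nearly all actives have a fitted effect of over 50% in size.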 Put shortly: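 Steps: seed RXR-alpha-UAS-bla HEK 293T cells in assay medium containing 2% charcoal-stripped FBS; incubate 5 hr; add compounds in DMSO; incubate 16 hr at 37 C; after the bla read, add CellTiter-Glo and read luminescence at 30 min.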
Assay [3] can be described thus: qHTS assay to identify small molecule antagonists of the retinoid acid receptor (RAR) signaling pathway - cell viability counter screen (AID 1159551). Further: nearly all actives have a fitted effect of over 35% in size. Put shortly:
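Measured by luminescent ATP detection, viability reflects C3RL4 cells treated 6 h at 37 C with test chemicals in the presence of 1 uM (final) retinol.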

The nature of assay [4]: qHTS assay to identify small molecule antagonists of the retinoic acid receptor (RAR) signaling pathway (AID 1159552; further: nearly all actives have a fitted effect of over 50% in size). Summed up:
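Retinol at 1 uM final stimulated RARE-luciferase expression in C3RL4 cells exposed to test compounds for 6 hr at 37 C. Reduced luminescence, read 30 min after detection reagent, indicated pathway antagonism.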

Assay [5] can be described thus: qHTS assay to identify small molecule agonists of the retinoic acid receptor (RAR) signaling pathway (AID 1159553). Further: potency means the concentration at half of the fitted maximal effect. Put shortly:
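6 hr compound exposure (DMSO vehicle) of overnight-plated C3RL4 RARE-luc cells at 37 C; luminescence quantified after 30 min RT with luciferase reagent.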

Assay [6] in a line: qHTS assay to identify small molecule antagonists of the estrogen related receptor (ERR) signaling pathway from Tox21 library - cell viability counter screen (AID 1224834). Further: nearly all actives have a fitted effect of over 30% in size. Put shortly:
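Seeded ERR cells were rested 6 h at 37 C/5% CO2 before compounds, positive and negative controls or DMSO were added. Incubation continued for 17.5 h, and viability was then quantified by CellTiter-Fluor fluorescence.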

For assay [7], the target named is Luciferin 4-monooxygenase (Photinus pyralis) (UniProt P08659). Briefly: qHTS assay to identify small molecule inhibitors of firefly luciferase (AID 1224835). Further: series mostly up to about 120 µM; nearly all actives have a fitted effect of over 25% in size. Summed up:
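Quantitative HTS format; KM concentrations of both substrates. Purified P. pyralis FLuc activity quantified from luminescence images.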

The nature of assay [8]: qHTS assay to identify small molecule agonists of the constitutive androstane receptor (CAR) signaling pathway - cell viability counter screen (AID 1224836). Further: series mostly up to about 92 µM; nearly all actives have a fitted effect of over 45% in size. Summed up:
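Cells were seeded and incubated 4 hrs. Compounds were added across 15 concentrations together with PK11195 at 0.75 uM final. Plates were incubated 23 hrs at 37 C. CellTiter-Fluor was added and fluorescence measured.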

Assay [9] is described as follows: qHTS assay to identify small molecule antagonists of the constitutive androstane receptor (CAR) signaling pathway - cell viability counter screen (AID 1224837). Further: series mostly up to about 92 µM; nearly all actives have a fitted effect of over 45% in size. Put shortly:
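To flag cytotoxic false antagonists, HepG2 hCAR/CYP2B6-2.2kb cells were treated 23 hr with 15-concentration compound series and 50 nM CITCO at 37 C/5% CO2; CellTiter-Fluor fluorescence was the measured end point.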

The target of assay [10] is Nuclear receptor subfamily 1 group I member 3 (Homo sapiens) (UniProt Q14994). Briefly: qHTS assay to identify small molecule antagonists of the constitutive androstane receptor (CAR) signaling pathway (AID 1224838).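 Further: HepG2 cells stably expressing hCAR with CYP2B6 luciferase reporter stimulated by CITCO; nearly all actives have a fitted effect of over 40% in size.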 Put shortly:
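Human hepatoma HepG2 cells expressing hCAR and a CYP2B6 promoter (2.2 kb) luciferase construct; compound titration (15 points) with 50 nM CITCO final, 24 h at 37 C/5% CO2; luminescence via ONE-Glo after 30 min at room temperature.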

The target is the same in assay [11]. In words: qHTS assay to identify small molecule agonists of the constitutive androstane receptor (CAR) signaling pathway (AID 1224839). Further: nearly all actives have a fitted effect of over 15% in size. Further: potency means the concentration at half of the fitted maximal effect.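 On activation: HepG2 cells stably carrying human CAR and a CYP2B6 luciferase reporter; series mostly up to about 92 µM.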 Summed up: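 Cells were plated and incubated 4 hrs, then dosed with compounds at 15 concentrations. PK11195 was added to 0.75 uM final. After 24 hrs at 37 C, luciferase luminescence was measured.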
Assay [12] is described as follows: qHTS assay to identify small molecule antagonists of the estrogen related receptor signaling pathway with the pleiotropic PPARgamma coactivator (PGC) from Tox21 10K library - cell viability counter screen (AID 1224840; active means well fitted cell-killing curve with a large enough effect in the repeat runs, not every such curve was filed as active; further: nearly all actives have a fitted effect of over 40% in size). Put shortly: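 Seeded PGC/ERR cells (2,000/well, 6 h, 37 C/5% CO2) get compound by pin tool; 17.5 h incubation at 37 C; CellTiter-Fluor added, 30 min, fluorescence measured.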

The nature of assay [13]: qHTS assay to identify small molecule antagonists of the estrogen related receptor signaling pathway with the pleiotropic PPARgamma coactivator (PGC) from Tox21 10K library (AID 1224841; call rule not given here; further: series mostly up to about 92 µM; actives are mostly falling curves and most rising ones were filed inactive; nearly all actives have a fitted effect of over 50% in size). Summed up: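 Test chemicals dissolved in DMSO were applied to pre-incubated (6 h) PGC/ERR cells at 2,000 cells/well for an 18 h, 37 C treatment; reporter luminescence was then read using One-Glo.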

Assay [14] is described as follows: qHTS assay to identify small molecule agonists of the estrogen related receptor signaling pathway with the pleiotropic PPARgamma coactivator (PGC) from Tox21 10K library (AID 1224842). Further: nearly all actives have a fitted effect of over 15% in size. Put shortly: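 PGC/ERR reporter cells (NTP line) were seeded 2,000 per well, rested 6 h at 37 C/5% CO2, then pin-dosed with compounds in DMSO for 18 h at 37 C; luciferase read by One-Glo luminescence after 30 min at room temperature.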
On the % scale 0 is the no-effect control and ±100 the full control effect.

Nuclear receptor subfamily 1 group I member 3 (Homo sapiens), sequence (Q14994 whole entry, looked up): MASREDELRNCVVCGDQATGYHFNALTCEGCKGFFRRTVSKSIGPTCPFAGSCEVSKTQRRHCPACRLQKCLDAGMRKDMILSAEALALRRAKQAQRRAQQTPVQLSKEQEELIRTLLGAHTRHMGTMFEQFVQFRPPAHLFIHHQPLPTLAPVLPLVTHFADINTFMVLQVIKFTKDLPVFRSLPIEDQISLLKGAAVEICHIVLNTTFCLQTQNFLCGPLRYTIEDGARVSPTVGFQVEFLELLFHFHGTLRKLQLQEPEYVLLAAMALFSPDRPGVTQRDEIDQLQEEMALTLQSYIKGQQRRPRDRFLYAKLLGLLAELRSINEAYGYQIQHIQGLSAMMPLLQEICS
Luciferin 4-monooxygenase (Photinus pyralis), sequence (P08659 whole entry, looked up): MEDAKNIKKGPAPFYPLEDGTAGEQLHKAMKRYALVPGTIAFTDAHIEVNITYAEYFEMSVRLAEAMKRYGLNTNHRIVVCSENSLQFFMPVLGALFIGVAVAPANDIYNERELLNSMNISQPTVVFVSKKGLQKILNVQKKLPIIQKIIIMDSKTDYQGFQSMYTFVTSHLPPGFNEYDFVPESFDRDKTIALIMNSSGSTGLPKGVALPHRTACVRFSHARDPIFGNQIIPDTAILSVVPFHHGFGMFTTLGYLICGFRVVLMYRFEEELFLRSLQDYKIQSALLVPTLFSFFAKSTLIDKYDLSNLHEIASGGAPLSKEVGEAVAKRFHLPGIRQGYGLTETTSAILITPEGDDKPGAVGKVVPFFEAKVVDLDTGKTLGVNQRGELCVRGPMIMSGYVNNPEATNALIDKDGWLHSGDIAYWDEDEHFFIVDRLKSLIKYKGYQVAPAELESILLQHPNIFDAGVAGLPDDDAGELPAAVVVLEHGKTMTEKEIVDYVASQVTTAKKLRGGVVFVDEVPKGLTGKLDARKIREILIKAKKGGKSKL

Consider `CC(=O)OCCC1CCCCC1`, for which the Potency result in assay [1], in [2], in [3], in assay [4], in assay [5] and in assay [6] was “inactive” throughout. Further, the Potency result in [7], in [8], in [9], in assay [10], in assay [11] and in [12] was “inactive” in each case.
As to `CCC(Cl)CC(Cl)C(Cl)C(Cl)C(Cl)C(C)Cl` (configuration not stated), in [1], the activation was -0.0074% [at 15.8 µM]. In addition, the activity change, negative = cytotoxicity was -9.76% [at 15.8 µM] in assay [2], 0.117% [at 19 µM] in [3] and -3.5% [at 19 µM] in assay [9]. The results for the activity, negative = inhibition in [4] and in assay [10] were 84.9% [at 19 µM] and 94.1% [at 19 µM], respectively. Moreover, the figures for the Potency in assay [5] and in [11] were 0.133 µM (active) and 2.65 µM (active), respectively. Besides, the values for the viability change, negative = cytotoxic in assay [6], in [8] and in [12] were -2.15% [at 19 µM], -5.9% [at 19 µM] and -3.01% [at 19 µM], respectively. For the same molecule, the activity change, negative = inhibition in assay [7] was -6.92% [at 23.6 µM].
Turning to `Cc1ccc(Cl)cc1N`, the Potency result in assay [1], in [2], in [3], in assay [4], in [5] and in assay [6] was “inactive” each time. The Potency result in assay [7], in assay [8], in assay [9], in [10], in assay [11] and in assay [12] was “inactive” each time.
As to `CC(C)OC(=O)c1ccccc1C(=O)OC(C)C`, the Potency entry in [1], in [2], in [3], in assay [4], in [5] and in [6] was “inactive” each time. Besides, the Potency result in [7], in assay [8], in assay [9], in [10] and in [12] was “inactive” in each case.
Take `C=CCOC(=O)COCCC(C)C`: the Potency entry in [1], in assay [2], in assay [3], in assay [4], in assay [5] and in assay [6] was “inactive” in each case. In addition, the Potency entry in assay [7], in assay [8], in [9], in assay [10], in [11] and in assay [12] was “inactive” each time.
Turning to `CC(=O)OCC1=C(C(=O)O)N2C(=O)[C@@H](NC(=O)CSc3ccncc3)[C@H]2SC1`, the Potency result in assay [1], in [2], in [3], in [4], in assay [5] and in assay [6] was “inactive” throughout. In addition, the Potency entry in assay [7], in assay [8], in assay [9], in assay [10], in assay [11] and in assay [12] was “inactive” in each case. For the same molecule, the Potency result in [13] and in assay [14] was “inactive” each time.
For the molecule `Oc1cccc2[nH]ccc12`, the Potency entry in assay [1], in assay [2], in assay [3], in assay [4], in [5] and in [6] was “inactive” throughout. Also, the Potency entry in [7], in assay [8], in [9], in [10] and in assay [11] was “inactive” in each case.
For `CC1C(C)(C)C2=C(C(=O)CCC2)C1(C)C` (configuration not stated), the Potency result in [1], in assay [2], in assay [3], in assay [4], in assay [5] and in assay [6] was “inactive” in each case. Also, the Potency entry in [7], in [8], in assay [9], in assay [10], in [11] and in assay [12] was “inactive” each time. Besides, the Potency entry in assay [13] and in [14] was “inactive” in each case.
Take `O=C1CC[C@@H](C(=O)O)N1`: the Potency result in [1], in [2], in assay [3], in assay [4], in assay [5] and in assay [6] was “inactive” throughout. Besides, the Potency entry in [7], in assay [8], in assay [9], in assay [10], in assay [11] and in assay [12] was “inactive” in each case. Further, the Potency result in [13] and in [14] was “inactive” throughout.
